In PubChem BioAssay (Tox21) one finds Potency data, which are given here for 14 compounds.

A short description of assay [1]: cAMP Responsive Elements (CRE) small molecule antagonists, cell-based qHTS assay: qHTS cell viability counter screen (AID 2060913). Further: nearly all actives have a fitted effect of over 40% in size. The following applies: CRE-bla HEK293T viability, CellTiter-Glo luminescence, 5 h; series mostly up to 92.4 µM. Summed up: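 Steps: cells plated and held 18 hrs at 37 C/5% CO2; compounds and NKH477 (0.25 uM final) added; 3 hrs incubation; reporter substrate read; CellTiter-Glo added to measure cytotoxicity by luminescence.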
Background: Quantitative high-throughput screening tests each substance at several concentrations.

Assay [2] in a line: cAMP Responsive Elements (CRE) small molecule agonists, cell-based qHTS assay: qHTS cell viability counter screen (AID 2060914). Further: nearly all actives have a fitted effect of over 50% in size. The following applies: CRE-bla HEK293T viability, CellTiter-Glo luminescence, 5 h; series mostly up to 92.4 µM. Summed up:
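HEK 293T CRE-bla; DMEM + 10% dialyzed FBS, 25 mM HEPES; 18 h pre-incubation; compound 3 h, 37 °C/5% CO2; CellTiter-Glo added after reporter read; luminescence after 30 min RT.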

Inconclusive results are not listed. Entries that show only a call come without a potency. Activity calls are given as the source filed them. The call rests on the fitted dose curve; in most records, active means well fitted cell-killing curve with a large enough effect in the repeat runs; inconclusive means weak or mixed curves, or effect the other way; inactive means flat fitted curve, though single readings scatter.

Consider `CCCC(C)C(O)CC` (stereo not drawn), for which the Potency entry in assay [1] and in assay [2] was “inactive” throughout.

As to `O=C(NN1CCCC1)NS(=O)(=O)c1ccc(Cl)cc1`, the Potency entry in assay [1] and in assay [2] was “inactive” throughout.

Consider `CN1CCCC1`, for which the Potency result in assay [1] and in assay [2] was “inactive” in each case.

Take `CC(C)C[C@H]1C(=O)N2CCC[C@H]2[C@]2(O)O[C@](NC(=O)[C@@H]3C=C4c5cccc6[nH]c(Br)c(c56)C[C@H]4N(C)C3)(C(C)C)C(=O)N12`: the Potency entry in assay [1] and in assay [2] was “inactive” in each case.

As to `O=C(O)c1cc(Cl)cc(Cl)c1`, the Potency result in assay [1] and in assay [2] was “inactive” each time.

Regarding `C[C@@H]1C[C@H]2[C@@H]3C[C@H](F)C4=CC(=O)C=C[C@]4(C)[C@@]3(F)[C@@H](O)C[C@]2(C)[C@@]1(O)C(=O)CO`, the Potency result in assay [1] and in assay [2] was “inactive” in each case.

`CC(C)CCCCCCCOC(=O)c1ccc(C(=O)OCCCCCCCC(C)C)c(C(=O)OCCCCCCCC(C)C)c1`: the Potency entry in assay [1] and in assay [2] was “inactive” throughout.

In the case of `COc1nc(N)nc2c1ncn2[C@@H]1O[C@H](CO)[C@@H](O)[C@@H]1O`, the Potency result in assay [1] and in assay [2] was “inactive” in each case.

As to `CN1CCN(CCCN2c3ccccc3Sc3ccc(S(=O)(=O)N(C)C)cc32)CC1`, the Potency result in assay [1] and in assay [2] was “inactive” each time.

As for `CC(C)(CO)COC(=O)C(C)(C)CO`, the Potency entry in assay [1] and in assay [2] was “inactive” in each case.

Turning to `O=c1n(CCO)c(=O)n(CCO)c(=O)n1CCO`, the Potency entry in assay [1] and in assay [2] was “inactive” in each case.

In the case of `CC(O)C#CC(C)O` (stereo not drawn), the Potency result in assay [1] and in assay [2] was “inactive” throughout.

For `Cc1ccccc1S`, the Potency entry in assay [1] and in assay [2] was “inactive” each time.

On to `NC(=O)NC(=O)Cc1ccccc1`, for which the Potency result in assay [1] and in assay [2] was “inactive” in each case.
